Seven compounds from ChEMBL document CHEMBL1961873, “Compounds: GSK PKIS; Assays: Nanosyn kinase panel” (2012) can be followed below.

In assay [1] the target is Serine/threonine-protein kinase pim-2 (Homo sapiens) (UniProt Q9P1W9). Conditions: at 1 µM.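 Note: each value is a mean of the inhibition measurements against the kinase.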
Assay [2] has as its target Serine/threonine-protein kinase pim-3 (Homo sapiens) (UniProt Q86V86). The note with it: at 0.1 µM.
The target is the same in assay [3]. The note with it: at 1 µM.
Assay [4] concerns the target T1, MAP kinase-activated protein kinase 5 (Homo sapiens) (UniProt Q8IW41).
T1 sequence (whole entry): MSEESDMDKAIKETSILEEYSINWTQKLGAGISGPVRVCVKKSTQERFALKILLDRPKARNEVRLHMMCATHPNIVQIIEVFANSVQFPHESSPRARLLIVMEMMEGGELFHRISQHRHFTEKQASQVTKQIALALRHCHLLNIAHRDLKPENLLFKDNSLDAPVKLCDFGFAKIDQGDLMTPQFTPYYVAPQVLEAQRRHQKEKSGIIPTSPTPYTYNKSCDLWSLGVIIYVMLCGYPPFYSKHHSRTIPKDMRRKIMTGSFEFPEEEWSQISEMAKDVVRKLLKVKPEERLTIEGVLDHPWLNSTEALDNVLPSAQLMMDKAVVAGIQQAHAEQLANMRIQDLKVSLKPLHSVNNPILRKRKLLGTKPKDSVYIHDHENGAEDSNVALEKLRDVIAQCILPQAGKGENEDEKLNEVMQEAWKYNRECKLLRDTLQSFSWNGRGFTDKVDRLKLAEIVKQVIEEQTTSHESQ
Conditions: at 0.1 µM.

The target of assay [5] is T1, MAP kinase-activated protein kinase 5 (Homo sapiens). The note with it: at 1 µM.
In assay [6] the target is Serine/threonine-protein kinase SIK1 (Homo sapiens) (UniProt P57059). The note with it: at 0.1 µM.
Serine/threonine-protein kinase SIK1 (Homo sapiens), sequence (P57059 whole entry): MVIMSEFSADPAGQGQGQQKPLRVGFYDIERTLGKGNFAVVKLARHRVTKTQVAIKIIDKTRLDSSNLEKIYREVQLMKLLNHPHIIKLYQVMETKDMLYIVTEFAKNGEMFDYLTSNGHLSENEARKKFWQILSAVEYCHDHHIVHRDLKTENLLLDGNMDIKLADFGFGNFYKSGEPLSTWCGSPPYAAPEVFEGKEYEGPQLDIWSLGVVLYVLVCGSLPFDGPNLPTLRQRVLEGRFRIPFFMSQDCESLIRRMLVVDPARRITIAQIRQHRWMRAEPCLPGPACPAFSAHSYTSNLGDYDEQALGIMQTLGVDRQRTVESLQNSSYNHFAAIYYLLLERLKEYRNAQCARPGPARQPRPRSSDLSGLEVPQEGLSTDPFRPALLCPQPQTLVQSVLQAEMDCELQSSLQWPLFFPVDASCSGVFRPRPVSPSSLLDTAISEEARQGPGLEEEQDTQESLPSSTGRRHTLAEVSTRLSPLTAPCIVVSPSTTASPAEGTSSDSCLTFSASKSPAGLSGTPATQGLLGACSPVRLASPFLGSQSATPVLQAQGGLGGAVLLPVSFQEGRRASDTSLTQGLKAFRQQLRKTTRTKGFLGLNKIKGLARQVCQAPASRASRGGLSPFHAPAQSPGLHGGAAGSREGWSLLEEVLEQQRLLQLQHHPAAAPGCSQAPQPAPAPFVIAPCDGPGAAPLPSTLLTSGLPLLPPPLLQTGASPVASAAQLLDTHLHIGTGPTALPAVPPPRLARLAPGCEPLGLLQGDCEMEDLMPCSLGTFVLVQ
Assay [7] has the same target. The note with it: at 1 µM.
In assay [8] the target is Serine/threonine-protein kinase SIK2 (Homo sapiens) (UniProt Q9H0K1). Conditions: at 0.1 µM.
Serine/threonine-protein kinase SIK2 (Homo sapiens), sequence (Q9H0K1 whole entry, looked up): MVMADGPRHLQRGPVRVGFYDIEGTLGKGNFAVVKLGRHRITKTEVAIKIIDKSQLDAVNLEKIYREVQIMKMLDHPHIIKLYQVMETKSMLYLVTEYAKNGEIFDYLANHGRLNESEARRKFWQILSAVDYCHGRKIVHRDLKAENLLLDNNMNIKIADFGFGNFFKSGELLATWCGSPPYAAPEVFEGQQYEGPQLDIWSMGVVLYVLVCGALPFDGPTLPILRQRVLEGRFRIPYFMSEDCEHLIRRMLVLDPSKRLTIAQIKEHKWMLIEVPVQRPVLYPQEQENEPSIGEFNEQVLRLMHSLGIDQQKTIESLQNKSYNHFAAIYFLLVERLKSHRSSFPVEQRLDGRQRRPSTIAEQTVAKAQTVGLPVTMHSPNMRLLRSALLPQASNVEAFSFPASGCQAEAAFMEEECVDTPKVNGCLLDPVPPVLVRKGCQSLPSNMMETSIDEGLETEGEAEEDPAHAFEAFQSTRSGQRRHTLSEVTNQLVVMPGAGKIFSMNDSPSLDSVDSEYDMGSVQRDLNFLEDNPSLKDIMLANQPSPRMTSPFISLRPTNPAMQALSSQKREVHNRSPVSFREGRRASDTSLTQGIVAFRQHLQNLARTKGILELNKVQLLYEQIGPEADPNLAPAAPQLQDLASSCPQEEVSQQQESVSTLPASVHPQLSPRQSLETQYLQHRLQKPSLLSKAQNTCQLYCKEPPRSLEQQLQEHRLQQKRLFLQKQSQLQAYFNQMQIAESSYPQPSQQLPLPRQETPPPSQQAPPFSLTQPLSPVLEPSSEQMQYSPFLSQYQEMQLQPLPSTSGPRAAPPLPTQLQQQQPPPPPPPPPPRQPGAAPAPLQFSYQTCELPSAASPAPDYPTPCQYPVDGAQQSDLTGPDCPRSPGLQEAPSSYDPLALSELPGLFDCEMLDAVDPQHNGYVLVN
Assay [9] shares this target. Conditions: at 1 µM.
The target of assay [10] is T2, Serine/threonine-protein kinase TBK1 (Homo sapiens) (UniProt Q9UHD2).
T2 sequence (whole entry): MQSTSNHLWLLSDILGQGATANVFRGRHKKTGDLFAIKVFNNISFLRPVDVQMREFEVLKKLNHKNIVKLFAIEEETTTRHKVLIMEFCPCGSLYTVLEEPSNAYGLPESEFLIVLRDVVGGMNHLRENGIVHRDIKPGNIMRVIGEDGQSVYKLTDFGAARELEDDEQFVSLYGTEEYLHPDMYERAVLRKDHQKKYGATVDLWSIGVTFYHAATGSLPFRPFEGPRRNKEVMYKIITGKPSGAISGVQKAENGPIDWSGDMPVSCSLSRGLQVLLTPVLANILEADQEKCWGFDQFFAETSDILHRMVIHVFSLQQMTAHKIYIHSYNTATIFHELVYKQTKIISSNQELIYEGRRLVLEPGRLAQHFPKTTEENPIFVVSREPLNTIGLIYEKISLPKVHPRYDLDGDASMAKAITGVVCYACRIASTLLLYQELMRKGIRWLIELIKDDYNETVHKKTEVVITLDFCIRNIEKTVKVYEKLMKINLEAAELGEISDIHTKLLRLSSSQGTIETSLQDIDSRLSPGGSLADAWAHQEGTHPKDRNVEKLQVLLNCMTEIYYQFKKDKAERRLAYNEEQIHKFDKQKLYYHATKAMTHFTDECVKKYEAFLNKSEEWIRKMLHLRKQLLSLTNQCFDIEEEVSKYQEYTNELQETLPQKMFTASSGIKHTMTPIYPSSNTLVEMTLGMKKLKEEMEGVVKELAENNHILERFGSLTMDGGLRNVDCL
The note with it: at 0.1 µM.

The target in assay [11] is T2, Serine/threonine-protein kinase TBK1 (Homo sapiens). Conditions: at 1 µM.
The target of assay [12] is T3, Testis-specific serine/threonine-protein kinase 1 (Homo sapiens) (UniProt Q9BXA7).
T3 sequence (whole entry): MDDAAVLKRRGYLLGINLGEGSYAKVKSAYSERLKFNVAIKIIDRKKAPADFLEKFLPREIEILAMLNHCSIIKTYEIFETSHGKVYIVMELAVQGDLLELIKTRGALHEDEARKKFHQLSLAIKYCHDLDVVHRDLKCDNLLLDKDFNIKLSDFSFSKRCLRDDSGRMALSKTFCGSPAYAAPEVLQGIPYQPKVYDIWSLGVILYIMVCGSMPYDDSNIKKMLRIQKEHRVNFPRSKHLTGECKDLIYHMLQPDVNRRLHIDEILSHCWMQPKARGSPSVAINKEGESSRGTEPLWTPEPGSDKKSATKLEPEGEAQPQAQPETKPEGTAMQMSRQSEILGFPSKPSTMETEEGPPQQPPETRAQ
The note with it: at 0.1 µM.

Assay [13] concerns the target T3, Testis-specific serine/threonine-protein kinase 1 (Homo sapiens). The note with it: at 1 µM.
The target in assay [14] is T4, Testis-specific serine/threonine-protein kinase 2 (Homo sapiens) (UniProt Q96PF2).
T4 sequence (whole entry): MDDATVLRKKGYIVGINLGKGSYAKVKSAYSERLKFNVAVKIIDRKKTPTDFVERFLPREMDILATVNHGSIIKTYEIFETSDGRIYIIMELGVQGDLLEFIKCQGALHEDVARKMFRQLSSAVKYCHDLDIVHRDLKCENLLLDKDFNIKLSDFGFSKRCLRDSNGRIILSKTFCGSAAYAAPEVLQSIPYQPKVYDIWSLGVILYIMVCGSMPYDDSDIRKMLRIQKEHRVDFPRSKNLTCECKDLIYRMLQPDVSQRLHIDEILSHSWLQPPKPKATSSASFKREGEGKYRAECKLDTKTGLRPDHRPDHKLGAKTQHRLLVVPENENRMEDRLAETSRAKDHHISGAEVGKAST
Conditions: at 0.1 µM.

In assay [15] the target is T4, Testis-specific serine/threonine-protein kinase 2 (Homo sapiens). The note with it: at 1 µM.
The target of assay [16] is Casein kinase I isoform alpha (Homo sapiens) (UniProt P48729). Conditions: at 0.1 µM.
Casein kinase I isoform alpha (Homo sapiens), sequence (P48729 2-337 limits assumed): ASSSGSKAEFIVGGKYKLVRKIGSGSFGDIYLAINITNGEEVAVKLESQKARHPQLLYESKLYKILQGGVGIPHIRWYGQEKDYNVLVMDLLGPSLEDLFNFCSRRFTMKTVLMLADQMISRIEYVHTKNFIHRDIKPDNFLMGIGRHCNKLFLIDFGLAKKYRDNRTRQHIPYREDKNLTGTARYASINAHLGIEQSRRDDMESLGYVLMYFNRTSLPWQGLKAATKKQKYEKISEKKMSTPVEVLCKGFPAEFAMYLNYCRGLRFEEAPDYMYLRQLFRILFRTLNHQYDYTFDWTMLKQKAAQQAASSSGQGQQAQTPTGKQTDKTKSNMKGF
For assay [17] the target is unchanged. The note with it: at 1 µM.
In assay [18] the target is Casein kinase I isoform gamma-1 (Homo sapiens) (UniProt Q9HCP0). The note with it: at 0.1 µM.
Casein kinase I isoform gamma-1 (Homo sapiens), sequence (Q9HCP0 whole entry, looked up, canonical isoform): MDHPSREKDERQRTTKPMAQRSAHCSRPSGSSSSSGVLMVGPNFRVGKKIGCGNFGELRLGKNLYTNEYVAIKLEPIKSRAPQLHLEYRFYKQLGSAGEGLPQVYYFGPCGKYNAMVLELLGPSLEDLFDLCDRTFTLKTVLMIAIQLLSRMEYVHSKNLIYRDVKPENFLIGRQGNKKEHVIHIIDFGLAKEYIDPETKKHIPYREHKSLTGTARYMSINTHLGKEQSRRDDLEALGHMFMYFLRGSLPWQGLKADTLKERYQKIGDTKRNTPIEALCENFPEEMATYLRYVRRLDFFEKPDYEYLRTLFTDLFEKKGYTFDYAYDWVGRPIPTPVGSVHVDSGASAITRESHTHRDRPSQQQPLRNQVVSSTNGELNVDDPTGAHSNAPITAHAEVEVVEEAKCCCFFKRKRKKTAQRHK
For assay [19] the target is unchanged. The note with it: at 1 µM.
Assay [20] concerns the target Casein kinase I isoform gamma-2 (Homo sapiens) (UniProt P78368). The note with it: at 0.1 µM.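 Note: values are mean inhibition figures reported as part of the GSK PKIS dataset.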

Values joined by “and” are separate entries in the source; they are usually repeats but may differ in a detail not shown here. Equal entries are not always repeated.

Serine/threonine-protein kinase pim-2 (Homo sapiens), sequence (Q9P1W9 whole entry, looked up): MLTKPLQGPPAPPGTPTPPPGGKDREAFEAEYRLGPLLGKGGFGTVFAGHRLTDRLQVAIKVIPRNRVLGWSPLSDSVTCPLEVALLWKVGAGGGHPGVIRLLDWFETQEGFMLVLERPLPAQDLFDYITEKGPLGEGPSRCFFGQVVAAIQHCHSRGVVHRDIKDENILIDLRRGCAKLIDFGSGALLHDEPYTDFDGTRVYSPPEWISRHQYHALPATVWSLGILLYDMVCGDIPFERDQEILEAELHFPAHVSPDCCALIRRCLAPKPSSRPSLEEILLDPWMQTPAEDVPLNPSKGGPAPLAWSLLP
Casein kinase I isoform gamma-2 (Homo sapiens), sequence (P78368 whole entry, looked up, canonical isoform): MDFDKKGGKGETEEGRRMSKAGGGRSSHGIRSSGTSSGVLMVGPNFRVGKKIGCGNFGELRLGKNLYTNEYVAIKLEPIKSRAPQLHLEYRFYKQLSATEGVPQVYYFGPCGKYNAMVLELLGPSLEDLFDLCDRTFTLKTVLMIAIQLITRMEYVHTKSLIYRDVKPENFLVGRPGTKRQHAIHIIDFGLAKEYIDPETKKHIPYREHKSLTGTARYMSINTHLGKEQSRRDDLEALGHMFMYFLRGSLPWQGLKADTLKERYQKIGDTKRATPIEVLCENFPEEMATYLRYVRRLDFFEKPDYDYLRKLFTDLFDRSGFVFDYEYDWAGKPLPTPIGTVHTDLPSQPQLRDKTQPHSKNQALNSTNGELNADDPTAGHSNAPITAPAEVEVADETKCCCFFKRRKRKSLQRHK

With `Nc1nccc(-c2c(-c3ccc(F)cc3)ncn2C2CCNCC2)n1`, the inhibition was 1.8% and 0.96% in assay [1]; 0.82% and 0.07% in assay [2]; 11% and 0.53% in assay [3]; -1.67% and 0.07% in [4]; -1.48% and 0.35% in assay [5]; -9% and 6.76% in [6]. The inhibition in assay [7] is -2.37% and 5.84%; in [8] it was -0.69% and 8.02%; in [9], 37.4% and 47.1%; in assay [10], -1.45% and -0.58%; in assay [11], -0.8% and 3.12%; in assay [12] it was -0.43% and -0.33%. Further, the inhibition in assay [13] is -1.08% and -1.15%; in assay [14], -2.53% and 0.42%; in assay [15] it was -0.67% and -0.42%; in assay [16] it was 61.4% and 67%; in [17], 85% and 86.4%; in [18], -1.9% and 1.36%. Also, the inhibition in [19] was 8.77% and 13.7%; in assay [20], -1.89% and 0.78%.

Turning to `COc1c(C(N)=O)cc(-c2ccc(Cl)cc2)cc1-c1ccc(S(N)(=O)=O)cc1`, the inhibition in assay [1] is -0.88%; in [2], -0.2%; in assay [3], 0.43%; in [4] it was 1.35%; in assay [5], 2.31%; in assay [6], 10.7%. Also, the inhibition is 16.1% in assay [7]; 8.28% in assay [8]; 6.93% in [9]; 4.69% in [10]; 3.5% in assay [11]; 4.67% in [12]. For the same compound, the inhibition stood at 5.11% in assay [13]; 2.57% in assay [14]; 2.89% in assay [15]; 5.95% in assay [16]; 12.6% in [17]; 4.33% in [18]. In addition, the inhibition came out at 6.12% in assay [19] and 4.61% in assay [20].

Take `CS(=O)(=O)Nc1ccc(-c2cc(-c3ccccc3)cc(C(N)=O)c2N)cc1`: the inhibition in [1] worked out at 0.82%; in assay [2], 0.62%; in assay [3], 1.22%; in [4], 0.73%; in assay [5], 3.19%; in [6], 1.69%. In addition, the inhibition in [7] was 7.99%; in assay [8] it was -1.02%; in assay [9], 3.58%; in [10], 1.82%; in assay [11], 2.08%; in assay [12], 2.3%. Besides, the inhibition stood at 2.85% in assay [13]; 0.46% in assay [14]; 1.61% in assay [15]; 0.02% in assay [16]; 2.47% in assay [17]; 0.73% in assay [18]. The inhibition in [19] is 0.84%; in assay [20], 0.2%.

For the compound `CCCNc1cccc(-n2ncc3c(N/N=C/c4ccncc4)ncnc32)c1`, the inhibition in assay [1] is 0.32%; in [2], 3.58%; in assay [3], 4.06%; in assay [4], 0.95%; in [5] it was 1.6%; in assay [6] it was 3.14%. The inhibition was 9.54% in assay [7]; -0.68% in assay [8]; 21.1% in [9]; 2.22% in assay [10]; 20.2% in assay [11]; 1.42% in assay [12]. In addition, the inhibition in [13] came to 6.17%; in assay [14] it was 0.21%; in assay [15], 3.17%; in assay [16] it was 0.14%; in [17], 1.89%; in assay [18], 0.84%. The inhibition in assay [19] stood at 1.57%; in [20] it was 1.79%.

`CC(C)c1ccc(-c2cc(-c3c[nH]nc3-c3ccccn3)ccn2)cc1`: the inhibition was -0.1% in [1]; 0.23% in assay [2]; -0.66% in [3]; 0.04% in assay [4]; -0.19% in assay [5]; 0.32% in assay [6]. The inhibition in [7] is 0.87%; in assay [8] it was -2.6%; in [9], -1.02%; in [10], 0.97%; in assay [11], -0.11%; in assay [12] it was 0.45%. The inhibition in assay [13] is 0.81%; in assay [14], -0.82%; in assay [15], -1.06%; in assay [16], 3.57%; in [17], 9.88%; in assay [18] it was 0.64%. The inhibition in assay [19] came out at 2.41%; in [20], 0.19%.

Take `O=C(Nc1n[nH]c2nnc(-c3cccnc3)cc12)C1CC1`: the inhibition in assay [1] was 28.7%; in assay [2], 26.8%; in [3], 69.7%; in assay [4] it was 0.13%; in assay [5] it was -0.19%; in assay [6] it was 1.74%. The inhibition in [7] is 5.12%; in [8], 1.86%; in [9] it was -1.67%; in [10], 0.25%; in [11] it was 1.3%; in [12] it was 0.18%. Moreover, the inhibition is 1.92% in [13]; -0.11% in assay [14]; 0.95% in assay [15]; -0.76% in assay [16]; -2.19% in assay [17]; -0.63% in [18]. Moreover, the inhibition in [19] is 0.33%; in assay [20], -0.76%.

On to `OCCCNc1nccc(-c2c(-c3ccc(F)cc3)nn3cc(C(F)(F)F)ccc23)n1`, for which the inhibition in [1] is -0.96%; in assay [2], -0.81%; in assay [3], -0.18%; in assay [4] it was -0.21%; in assay [5] it was -1.07%; in [6], 5.25%. Also, the inhibition came out at 6.5% in assay [7]; 7.07% in assay [8]; 16.9% in assay [9]; 2.49% in [10]; 5.25% in [11]; 1.75% in [12]. Further, the inhibition was -0.99% in assay [13]; 1.56% in [14]; -2.79% in [15]; 8.54% in assay [16]; 28.7% in assay [17]; 1.82% in [18]. The inhibition in assay [19] worked out at 4.37%; in assay [20] it was 0.31%.

Broadly, the inhibition is the change of the read-out against control, counted positive when it falls.
